From the supplement of paper PMC10849652
Targets with a hit are over-represented here; the source holds about 8,800 in all. About 0.5% of all pairs of compound and target were hits.

Tests used:
Assay in all cases: log2 fold change, soluble protein after heating vs DMSO (PISA); higher = thermal stabilisation; K562 lysate, 10 uM; active = over 0.2 and 3.5 SD of the protein, either way, in both replicates (recomputed)
erlotinib = compound: C#Cc1cccc(Nc2ncnc3cc(OCCOC)c(OCCOC)cc23)c1 [erlotinib]
Summary of the method: (§1)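 Following dounce homogenisation of K562 pellets in PBS pH 7.4 with 1 mM MgCl2, crude extract at 1 mg/mL protein was incubated for 30 min with 10 μM compound. Aliquots were then heated for 3 min over 48°C-58°C and pooled, NP-40 was added to 0.5% at 4°C, and soluble protein was recovered as the supernatant at 21,000xg for 90 min. Channel-sum-equalised TMTpro 16plex LC-MS/MS quantified this protein. Each value, from duplicates, is a log-two fold change in thermal stability relative to solvent controls.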

[1] = compound: C/C(=N\NC(=O)C1=CC(=CC=C1)S(=O)(=O)N2CCOCC2)/C3=C(C=CC(=C3)Cl)O
Summary of the method: as §1

[2] = compound: C1=CC(=CC=C1C2=NC3=C(N2)C=C(C=C3)C(=O)N)OC4=CC=C(C=C4)Cl
Summary of the method: as §1

[3] = compound: C1=CC2=C(C=CC(=C2)/C=C\3/C(=O)NC(=NCC4=CC=CS4)S3)N=C1
Summary of the method: as §1

[4] = compound: C1=CC2=NC=CN=C2C=C1/C=C/3\C(=O)NC(=O)S3
Summary of the method: as §1

[5] = compound: C1=CC=C(C=C1)C2=NC(=C(N2)C3=CC=NC=C3)C4=CC(=C(C=C4)Cl)O
Summary of the method: as §1

[6] = compound: C1=CC=C2C(=C1)C3=NNC4=CC=CC(=C43)C2=O
Summary of the method: as §1

[7] = compound: C1CCN(C1)C(=O)NC2=CC=CC(=C2)NC3=NC=C(C(=N3)NCCC4=CN=CN4)Br
Summary of the method: as §1

[8] = compound: C1CN(CCC1(CC2=CC=C(C=C2)Cl)N)C3=NC=NC4=C3C=CN4
Summary of the method: as §1

IRAK-1-4 Inhibitor I = compound: C1COCCN1CCN2C3=CC=CC=C3N=C2NC(=O)C4=CC(=CC=C4)[N+](=O)[O-] [IRAK-1-4 Inhibitor I]
Summary of the method: as §1

ibrutinib = compound: C=CC(=O)N1CCC[C@@H](n2nc(-c3ccc(Oc4ccccc4)cc3)c3c(N)ncnc32)C1 [ibrutinib]
Summary of the method: as §1

[9] = compound: CC(=O)c1cnc2ccc(-c3cc(Cl)c(O)c(Cl)c3)nc2c1N[C@H]1CC[C@H](CN(C)C)CC1
Summary of the method: as §1

ralimetinib = compound: CC(C)(C)Cn1c(N)nc2ccc(-c3[nH]c(C(C)(C)C)nc3-c3ccc(F)cc3)nc21 [ralimetinib]
Summary of the method: as §1

[10] = compound: CC(C)(O)CC(=O)NCCn1ccc2ncnc(Nc3ccc(Oc4cccc(C(F)(F)F)c4)c(Cl)c3)c21
Summary of the method: as §1

[11] = compound: CC(C)C1=C2N=C(C=C(N2N=C1)NCC3=CC=CC=C3)NCCCCCCN
Summary of the method: as §1

[12] = compound: CC1=C(C(CC(=O)N1)C2=CC=C(C=C2)C(F)(F)F)C(=O)NC3=C(C=C4C(=C3)C=NN4)F
Summary of the method: as §1

[13] = compound: CC1=C(C2=C(C=C1)C(=O)C3=CC=CC=C3N2CCCN)C
Summary of the method: as §1

[14] = compound: CC1=C(C=C(C=C1)NC(=O)C2=CC(=CC=C2)C(C)(C)C#N)NC3=CC4=C(C=C3)N=CN(C4=O)C
Summary of the method: as §1

[15] = compound: CC1=C(C=C(C=C1)NC(=O)C2=CC(=CC=C2)N(C)C)NC(=O)C3=CC=C(C=C3)O
Summary of the method: as §1

[16] = compound: CC1=CC=C(C=C1)SC2=C3C=C(SC3=CN=C2)C(=O)N
Summary of the method: as §1

Measured: log2 fold change

HDAC10 (UniProt Q969S8)
UniProt Q969S8, sequence (Q969S8 whole entry, looked up): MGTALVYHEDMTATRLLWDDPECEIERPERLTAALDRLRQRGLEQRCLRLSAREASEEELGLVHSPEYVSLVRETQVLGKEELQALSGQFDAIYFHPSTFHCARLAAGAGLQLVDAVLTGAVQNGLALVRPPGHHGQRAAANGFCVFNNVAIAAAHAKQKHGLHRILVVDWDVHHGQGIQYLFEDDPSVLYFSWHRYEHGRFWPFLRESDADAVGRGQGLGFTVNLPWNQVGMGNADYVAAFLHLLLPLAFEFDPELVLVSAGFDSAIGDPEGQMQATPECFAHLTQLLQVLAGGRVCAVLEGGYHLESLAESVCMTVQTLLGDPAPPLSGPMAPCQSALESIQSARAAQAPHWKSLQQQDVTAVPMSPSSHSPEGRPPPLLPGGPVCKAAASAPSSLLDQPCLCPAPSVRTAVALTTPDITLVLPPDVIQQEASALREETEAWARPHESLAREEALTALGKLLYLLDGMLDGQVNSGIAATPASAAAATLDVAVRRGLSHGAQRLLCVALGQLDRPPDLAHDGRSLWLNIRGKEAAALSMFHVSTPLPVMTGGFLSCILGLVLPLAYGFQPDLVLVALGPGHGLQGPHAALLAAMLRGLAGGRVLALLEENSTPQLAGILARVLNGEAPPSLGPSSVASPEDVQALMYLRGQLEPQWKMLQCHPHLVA
inactive: erlotinib 0.064 | [1] 0.126 | [2] 0.035 | [3] -0.155 | [4] -0.201 | [5] -0.111 | [6] -0.043 | [7] -0.204 | [8] 0.053 | IRAK-1-4 Inhibitor I 0.016 | ibrutinib -0.038 | [9] 0.019 | ralimetinib -0.106 | [10] 0.144 | [11] -0.207 | [12] -0.11 | [13] -0.088 | [14] 0.037 | [15] 0.022 | [16] 0.017

HNRNPL (UniProt P14866)
UniProt P14866, sequence (P14866 whole entry, looked up): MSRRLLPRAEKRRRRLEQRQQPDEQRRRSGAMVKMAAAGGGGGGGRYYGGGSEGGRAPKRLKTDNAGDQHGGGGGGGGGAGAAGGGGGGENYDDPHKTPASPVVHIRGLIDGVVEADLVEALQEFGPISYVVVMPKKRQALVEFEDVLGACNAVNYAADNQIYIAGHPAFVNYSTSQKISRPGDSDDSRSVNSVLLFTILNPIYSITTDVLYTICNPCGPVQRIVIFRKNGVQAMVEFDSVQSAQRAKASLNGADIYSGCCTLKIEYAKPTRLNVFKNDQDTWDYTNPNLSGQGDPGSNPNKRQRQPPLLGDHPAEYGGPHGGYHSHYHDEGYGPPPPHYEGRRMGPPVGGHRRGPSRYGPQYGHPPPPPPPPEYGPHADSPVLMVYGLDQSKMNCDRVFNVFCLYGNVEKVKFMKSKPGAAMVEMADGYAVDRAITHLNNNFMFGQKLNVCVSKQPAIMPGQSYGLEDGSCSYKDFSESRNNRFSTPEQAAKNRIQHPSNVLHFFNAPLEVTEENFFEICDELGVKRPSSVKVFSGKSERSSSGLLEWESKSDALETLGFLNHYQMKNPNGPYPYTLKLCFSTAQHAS
inactive: erlotinib 0.054 | [1] 0.073 | [2] 0.022 | [3] -0.007 | [4] 0.013 | [5] 0.033 | [6] -0.041 | [7] -0.017 | [8] -0.003 | IRAK-1-4 Inhibitor I 0.014 | ibrutinib -0.015 | [9] 0.012 | ralimetinib 0.047 | [10] 0.046 | [11] 0.051 | [12] 0 | [13] 0.021 | [14] 0.001 | [15] 0.058 | [16] 0.032

HSD17B10 (UniProt Q99714)
UniProt Q99714, sequence (Q99714 whole entry, looked up): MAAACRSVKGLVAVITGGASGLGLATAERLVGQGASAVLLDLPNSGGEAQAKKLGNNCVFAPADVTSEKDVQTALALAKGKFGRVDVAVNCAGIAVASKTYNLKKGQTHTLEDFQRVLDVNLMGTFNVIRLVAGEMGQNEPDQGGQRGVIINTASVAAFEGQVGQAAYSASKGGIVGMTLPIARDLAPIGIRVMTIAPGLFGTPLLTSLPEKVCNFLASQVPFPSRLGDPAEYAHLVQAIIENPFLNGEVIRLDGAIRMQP
inactive: erlotinib 0.018 | [1] -0.044 | [2] 0.035 | [3] -0.023 | [4] 0.01 | [5] 0.016 | [6] -0.054 | [7] -0.03 | [8] 0.054 | IRAK-1-4 Inhibitor I 0.012 | ibrutinib -0.012 | [9] -0.018 | ralimetinib 0.004 | [10] -0.003 | [11] 0 | [12] -0.026 | [13] -0.031 | [14] -0.018 | [15] -0.007 | [16] -0.025

GSTP1 (UniProt P09211)
UniProt P09211, sequence (P09211 whole entry, looked up): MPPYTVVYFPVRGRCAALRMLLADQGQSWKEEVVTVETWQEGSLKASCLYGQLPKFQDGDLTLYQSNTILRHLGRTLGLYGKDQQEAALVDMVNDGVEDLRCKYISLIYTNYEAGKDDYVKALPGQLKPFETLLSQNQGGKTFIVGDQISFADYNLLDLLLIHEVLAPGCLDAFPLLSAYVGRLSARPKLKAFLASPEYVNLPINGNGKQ
inactive: erlotinib -0.008 | [1] 0.035 | [2] -0.024 | [3] 0.036 | [4] 0.08 | [5] -0.002 | [6] 0.007 | [7] -0.022 | [8] -0.022 | IRAK-1-4 Inhibitor I 0 | ibrutinib -0.012 | [9] 0.042 | ralimetinib 0.011 | [10] -0.003 | [11] 0.021 | [12] -0.011 | [13] 0.036 | [14] -0.025 | [15] 0.003 | [16] -0.003

HAUS8 (UniProt Q9BT25)
UniProt Q9BT25, sequence (Q9BT25 whole entry, looked up): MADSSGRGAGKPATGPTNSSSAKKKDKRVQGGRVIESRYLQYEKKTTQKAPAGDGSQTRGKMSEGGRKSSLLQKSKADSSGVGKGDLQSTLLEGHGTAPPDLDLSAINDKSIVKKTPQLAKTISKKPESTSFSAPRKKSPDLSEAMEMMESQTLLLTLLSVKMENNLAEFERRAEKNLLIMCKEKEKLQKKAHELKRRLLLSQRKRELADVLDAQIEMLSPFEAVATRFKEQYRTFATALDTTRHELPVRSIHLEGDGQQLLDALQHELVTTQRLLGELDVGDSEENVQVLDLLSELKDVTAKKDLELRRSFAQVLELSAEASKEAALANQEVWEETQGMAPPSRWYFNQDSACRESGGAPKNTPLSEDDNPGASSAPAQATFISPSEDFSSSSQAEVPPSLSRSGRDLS
inactive: erlotinib 0.007 | [1] -0.007 | [2] 0.007 | [3] 0.016 | [4] -0.06 | [5] -0.029 | [6] 0.142 | [7] 0.001 | [8] 0.062 | IRAK-1-4 Inhibitor I 0.015 | ibrutinib 0.049 | [9] -0.01 | ralimetinib 0.054 | [10] 0.011 | [11] -0.012 | [12] -0.044 | [13] -0.062 | [14] 0.003 | [15] 0.033 | [16] 0.036

HERC2 (UniProt O95714)
inactive: erlotinib 0.014 | [1] 0.174 | [2] 0.115 | [3] 0.007 | [4] 0.01 | [5] 0.042 | [6] -0.061 | [7] -0.016 | [8] -0.001 | IRAK-1-4 Inhibitor I -0.033 | ibrutinib 0.001 | [9] 0.053 | ralimetinib 0.002 | [10] 0.02 | [11] 0.082 | [12] 0.028 | [13] -0.063 | [14] 0.021 | [15] 0.041 | [16] 0.015

HMGA1 (UniProt P17096)
UniProt P17096, sequence (P17096 whole entry, looked up): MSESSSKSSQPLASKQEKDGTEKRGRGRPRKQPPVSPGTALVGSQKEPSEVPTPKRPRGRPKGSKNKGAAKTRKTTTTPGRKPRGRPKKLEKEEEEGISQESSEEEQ
inactive: erlotinib -0.037 | [1] -0.053 | [2] -0.001 | [3] -0.026 | [4] -0.053 | [5] -0.007 | [6] 0.026 | [7] 0.036 | [8] 0.013 | IRAK-1-4 Inhibitor I -0.022 | ibrutinib 0.004 | [9] -0.022 | ralimetinib -0.024 | [10] -0.043 | [11] 0.002 | [12] -0.03 | [13] 0.075 | [14] -0.008 | [15] -0.023 | [16] -0.017

GSK3B isoform 2 (UniProt P49841)
UniProt P49841, sequence (P49841 whole entry, looked up): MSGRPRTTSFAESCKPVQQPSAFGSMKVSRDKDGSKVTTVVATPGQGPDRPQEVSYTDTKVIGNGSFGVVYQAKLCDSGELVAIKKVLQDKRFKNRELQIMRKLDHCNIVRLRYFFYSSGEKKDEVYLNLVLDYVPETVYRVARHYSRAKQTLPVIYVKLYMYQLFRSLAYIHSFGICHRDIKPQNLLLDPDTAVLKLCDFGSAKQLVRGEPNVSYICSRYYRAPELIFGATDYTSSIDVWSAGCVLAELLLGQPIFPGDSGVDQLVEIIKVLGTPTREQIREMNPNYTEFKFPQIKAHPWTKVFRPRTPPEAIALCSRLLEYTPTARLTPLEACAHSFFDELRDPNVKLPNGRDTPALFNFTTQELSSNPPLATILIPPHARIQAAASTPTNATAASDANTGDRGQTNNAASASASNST
inactive: erlotinib 0.043 | [1] -0.323 | [2] 0.036 | [3] 0.145 | [4] 0.085 | [5] 0.459 | [6] 0.132 | [7] 0.202 | [8] -0.011 | IRAK-1-4 Inhibitor I -0.002 | ibrutinib -0.064 | [9] 0.344 | ralimetinib -0.012 | [10] -0.008 | [11] -0.016 | [12] -0.04 | [13] -0.006 | [14] -0.018 | [15] -0.029 | [16] 0.189

KHK isoform 2 (UniProt P50053)
UniProt P50053, sequence (P50053 whole entry, looked up): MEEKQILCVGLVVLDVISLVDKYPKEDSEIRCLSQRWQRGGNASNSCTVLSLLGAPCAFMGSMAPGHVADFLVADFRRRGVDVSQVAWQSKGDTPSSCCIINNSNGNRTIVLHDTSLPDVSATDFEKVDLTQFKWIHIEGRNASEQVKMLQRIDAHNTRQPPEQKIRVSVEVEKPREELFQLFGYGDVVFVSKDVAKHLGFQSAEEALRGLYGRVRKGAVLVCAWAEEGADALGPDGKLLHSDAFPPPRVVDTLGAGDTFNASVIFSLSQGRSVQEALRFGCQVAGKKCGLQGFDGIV
inactive: erlotinib -0.07 | [1] 0.024 | [2] 0.072 | [3] -0.005 | [4] 0.044 | [5] 0.069 | [6] 0.044 | [7] 0.032 | [8] -0.018 | IRAK-1-4 Inhibitor I 0.084 | ibrutinib 0.023 | [9] 0.039 | ralimetinib 0.001 | [10] -0.032 | [11] -0.033 | [12] 0.013 | [13] -0.025 | [14] 0.185 | [15] -0.033 | [16] -0.04

IFITM3 (UniProt Q01628)
UniProt Q01628, sequence (Q01628 whole entry, looked up): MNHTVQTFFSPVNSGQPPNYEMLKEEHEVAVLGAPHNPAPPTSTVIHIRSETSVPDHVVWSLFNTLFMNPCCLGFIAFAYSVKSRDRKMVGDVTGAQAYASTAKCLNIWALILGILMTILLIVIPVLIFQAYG
inactive: erlotinib -0.136 | [1] -0.11 | [2] 0.062 | [3] 0.004 | [4] -0.094 | [5] -0.122 | [6] 0.084 | [7] -0.095 | [8] -0.069 | IRAK-1-4 Inhibitor I -0.026 | ibrutinib -0.07 | [9] -0.042 | ralimetinib 0.179 | [10] 0.078 | [11] 0.003 | [12] -0.173 | [13] -0.117 | [14] -0.133 | [15] -0.026 | [16] 0.129

INTS8 (UniProt Q75QN2)
inactive: erlotinib -0.002 | [1] 0.043 | [2] -0.051 | [3] 0.02 | [4] -0.048 | [5] 0.037 | [6] -0.004 | [7] 0.066 | [8] -0.035 | IRAK-1-4 Inhibitor I 0.015 | ibrutinib 0.024 | [9] 0.028 | ralimetinib 0.058 | [10] -0.028 | [11] 0.009 | [12] -0.021 | [13] -0.179 | [14] 0.023 | [15] -0.033 | [16] 0.031

HMGCS1 (UniProt Q01581)
UniProt Q01581, sequence (Q01581 whole entry, looked up): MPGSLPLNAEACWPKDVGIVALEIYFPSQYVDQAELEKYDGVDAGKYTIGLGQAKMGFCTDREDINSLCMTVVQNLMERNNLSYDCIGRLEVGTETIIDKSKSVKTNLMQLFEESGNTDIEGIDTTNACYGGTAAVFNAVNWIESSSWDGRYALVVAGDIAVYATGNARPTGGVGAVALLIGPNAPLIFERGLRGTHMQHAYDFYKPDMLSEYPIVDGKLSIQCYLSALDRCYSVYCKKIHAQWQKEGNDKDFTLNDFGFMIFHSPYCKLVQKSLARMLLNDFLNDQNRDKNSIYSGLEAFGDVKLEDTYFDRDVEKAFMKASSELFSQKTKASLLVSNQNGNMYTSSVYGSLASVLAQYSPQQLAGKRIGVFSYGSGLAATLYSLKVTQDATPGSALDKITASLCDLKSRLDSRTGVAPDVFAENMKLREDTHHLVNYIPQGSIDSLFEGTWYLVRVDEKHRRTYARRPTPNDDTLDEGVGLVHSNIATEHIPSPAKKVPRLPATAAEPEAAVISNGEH
inactive: erlotinib -0.003 | [1] -0.035 | [2] 0.006 | [3] -0.001 | [4] -0.005 | [5] 0.014 | [6] 0.004 | [7] 0.003 | [8] 0.012 | IRAK-1-4 Inhibitor I -0.009 | ibrutinib -0.012 | [9] -0.006 | ralimetinib 0.012 | [10] -0.01 | [11] -0.001 | [12] -0.011 | [13] 0.013 | [14] -0.001 | [15] 0.006 | [16] 0.015

IRF2BPL (UniProt Q9H1B7)
inactive: erlotinib 0.024 | [1] 0.102 | [2] 0.037 | [3] 0.022 | [4] -0.034 | [5] 0.002 | [6] -0.008 | [7] -0.002 | [8] 0.027 | IRAK-1-4 Inhibitor I -0.027 | ibrutinib 0.052 | [9] 0.004 | ralimetinib 0.039 | [10] 0.026 | [11] -0.026 | [12] 0.02 | [13] -0.018 | [14] 0.045 | [15] 0.029 | [16] -0.038

INTS1 (UniProt Q8N201)
inactive: erlotinib 0.016 | [1] 0.063 | [2] 0.013 | [3] -0.071 | [4] -0.017 | [5] 0.027 | [6] -0.097 | [7] -0.01 | [8] 0.025 | IRAK-1-4 Inhibitor I 0.016 | ibrutinib -0.103 | [9] 0.177 | ralimetinib 0.053 | [10] -0.007 | [11] -0.052 | [12] -0.052 | [13] 0.038 | [14] -0.032 | [15] 0.035 | [16] 0.026

GOLPH3L (UniProt Q9H4A5)
UniProt Q9H4A5, sequence (Q9H4A5 whole entry, looked up): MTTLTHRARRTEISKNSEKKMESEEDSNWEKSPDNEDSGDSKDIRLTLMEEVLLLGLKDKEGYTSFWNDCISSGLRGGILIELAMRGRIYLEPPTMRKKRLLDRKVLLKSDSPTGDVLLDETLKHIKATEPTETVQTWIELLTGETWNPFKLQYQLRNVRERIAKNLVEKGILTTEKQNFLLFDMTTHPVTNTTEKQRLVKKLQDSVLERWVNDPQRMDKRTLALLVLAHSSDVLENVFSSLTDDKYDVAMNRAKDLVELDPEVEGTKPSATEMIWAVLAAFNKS
inactive: erlotinib 0.028 | [1] -0.003 | [2] 0.012 | [3] 0.07 | [4] -0.03 | [5] 0.092 | [6] -0.085 | [7] 0.005 | [8] 0.03 | IRAK-1-4 Inhibitor I 0.023 | ibrutinib 0.058 | [9] 0.005 | ralimetinib -0.058 | [10] 0.071 | [11] 0.009 | [12] -0.042 | [13] -0.01 | [14] 0.114 | [15] -0.029 | [16] 0.006

INTS5 (UniProt Q6P9B9)
UniProt Q6P9B9, sequence (Q6P9B9 whole entry, looked up): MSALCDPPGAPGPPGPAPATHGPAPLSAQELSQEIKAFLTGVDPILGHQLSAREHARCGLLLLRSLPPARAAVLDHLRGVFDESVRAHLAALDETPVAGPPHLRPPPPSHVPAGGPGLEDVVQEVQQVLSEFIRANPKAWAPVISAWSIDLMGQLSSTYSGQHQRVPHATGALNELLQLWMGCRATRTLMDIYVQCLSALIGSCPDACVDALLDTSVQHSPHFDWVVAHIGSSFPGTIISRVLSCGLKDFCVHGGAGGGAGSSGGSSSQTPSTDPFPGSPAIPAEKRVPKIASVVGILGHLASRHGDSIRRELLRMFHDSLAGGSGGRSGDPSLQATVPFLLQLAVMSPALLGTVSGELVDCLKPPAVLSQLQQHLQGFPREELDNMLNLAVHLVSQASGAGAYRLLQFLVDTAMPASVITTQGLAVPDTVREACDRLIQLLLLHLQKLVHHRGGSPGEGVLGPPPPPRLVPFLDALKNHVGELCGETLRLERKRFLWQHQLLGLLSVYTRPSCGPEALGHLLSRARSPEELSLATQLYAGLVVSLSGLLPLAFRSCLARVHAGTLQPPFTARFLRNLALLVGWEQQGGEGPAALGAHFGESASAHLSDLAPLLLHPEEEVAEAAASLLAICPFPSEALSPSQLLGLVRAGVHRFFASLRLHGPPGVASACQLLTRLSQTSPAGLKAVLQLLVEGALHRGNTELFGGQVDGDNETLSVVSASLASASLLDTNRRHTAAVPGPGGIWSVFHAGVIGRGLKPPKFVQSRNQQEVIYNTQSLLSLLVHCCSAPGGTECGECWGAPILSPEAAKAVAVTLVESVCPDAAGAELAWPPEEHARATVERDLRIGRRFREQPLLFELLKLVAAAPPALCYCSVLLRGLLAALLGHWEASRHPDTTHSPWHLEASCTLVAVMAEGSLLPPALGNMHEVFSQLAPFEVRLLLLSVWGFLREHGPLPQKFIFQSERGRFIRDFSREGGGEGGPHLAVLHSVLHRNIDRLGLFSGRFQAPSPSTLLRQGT
inactive: erlotinib 0.002 | [1] -0.061 | [2] -0.082 | [3] -0.04 | [4] 0.068 | [5] -0.072 | [6] -0.098 | [7] -0.001 | [8] 0.247 | IRAK-1-4 Inhibitor I -0.015 | ibrutinib 0.051 | [9] 0.056 | ralimetinib 0.051 | [10] -0.038 | [11] -0.06 | [12] -0.013 | [13] 0.021 | [14] 0 | [15] 0.039 | [16] 0.003
